These results are taken from PubChem BioAssay.

Molecules are shown by their SMILES.

This assay can be described thus: blood-stage malaria parasite viability loss – strain 3D7, DAPI fluorescence, 100 nL, primary screen (AID 1184).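 Also: parasites grown inside human red blood cells in medium with human serum.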 The following applies: P. falciparum 3D7 growth, 3 d, higher = more signal.
The compound `C[C@H]1CC[C@H]2C(=O)N[C@H](Cc3ccccc3)C(=O)N2[C@@H]1c1ccccc1` gave a z-score of 0.388.

On to `COc1ccc(COC(=O)NN=C2C[C@@H](O)[C@@H](O)[C@@H]3[C@@H]4C(=O)N(C[C@@H]5CCCO5)C(=O)[C@@H]4CC[C@H]23)cc1`, for which the z-score is -0.534.

With `OC[C@H]1O[C@H](C#Cc2ccccc2)C=C[C@@H]1O`, the z-score came to 0.223.

Regarding `O=C1C=C[C@@H](O)[C@@H]2[C@@H]3C(=O)N(c4cccc(Oc5ccccc5)c4)C(=O)[C@@H]3CC[C@@H]12`, the z-score is -1.46.

For `O=C1CCCC=C1C(O)COCc1ccccc1` (stereo unspecified), the z-score is -0.674.

In turn, `CCN1C(=O)[C@H]2[C@H]3[C@H](O)[C@H](O)CC(=NO[C@H](C)c4cn([C@H](CO)Cc5ccccc5)nn4)[C@@H]3CC[C@H]2C1=O` gave a z-score of 1.44.

Regarding `COc1ccc(O[C@H]2C=C[C@@H](c3ccccc3)O[C@@H]2CON=C2c3cc(OC)ccc3O[C@H](c3cccc(OC)c3)[C@H]2O)cc1`, the z-score is 0.106.

With `CCOC(=O)CCN1C(=O)[C@H]2[C@@H]3C(=CC[C@H]2C1=O)C(=O)[C@H]1O[C@H]1[C@H]3O`, the z-score is -1.5.

Turning to `CC(C)=CCCC(C)=CCON=C1C[C@@H](O)[C@@H](O)[C@@H]2[C@@H]3C(=O)N(Cc4ccc5c(c4)OCO5)C(=O)[C@@H]3CC[C@H]12`, the z-score is -0.348.

Consider `C=CC[C@@H]1C=C[C@H](ON=C(C)CCN2CCCCc3nc(C)c(C)cc32)[C@@H](CO)O1`, for which the z-score is -0.784.

Turning to `CON=C(C)CCN1CCCCc2nc(C)c(C)cc21`, the z-score was determined as 1.06.

In the case of `COc1ccc(COC(=O)NN=C2C[C@@H](O)[C@@H](O)[C@@H]3[C@@H]4C(=O)N(c5cccc(Oc6ccccc6)c5)C(=O)[C@@H]4CC[C@H]23)cc1`, the z-score was -1.34.

Take `COCCNC(=O)OCC1CCCC2(CC(OC(=O)NCc3cccc4ccccc34)CC(CCC(=O)N[C@@H](C)C(=O)OC)O2)O1` (stereo partly specified): the z-score was -1.85.

`CCOC(=O)[C@H](CC(C)C)NC(=O)CCC1CC(OC(=O)NCc2ccc3c(c2)OCO3)CC2(CCCC(COC(=O)NCCc3ccc(Cl)cc3)O2)O1` (stereo partly specified): the z-score is -1.66.

Take `CC(C)CON=C1C[C@@H](O)[C@@H](O)[C@@H]2[C@@H]3C(=O)N(Cc4ccc5c(c4)OCO5)C(=O)[C@@H]3CC[C@@H]12`: the z-score is -0.721.

As to `CC(C)=CCCC(C)=CCON=C1C[C@@H](O)[C@@H](O)[C@@H]2[C@@H]3C(=O)N(Cc4ccc5c(c4)OCO5)C(=O)[C@@H]3CC[C@@H]12`, the z-score is -0.526.

As to `Cc1cc2c(nc1C)CCCCN2CC(O)CN1CCCc2nc(-c3ccc(Br)cc3)ccc21` (stereo unspecified), the z-score was 0.528.

Take `COc1ccc(OC[C@@H]2CC3[C@@H](c4ccc(Br)cc4)[C@H](C)CC[C@H]3C(=O)O2)cc1` (stereo partly specified): the z-score amounted to 0.163.

For the compound `CCN1C(=O)[C@H]2[C@H]3[C@H](O)[C@H](O)CC(=NO[C@@H]4O[C@H](COC(C)=O)[C@@H](OC(C)=O)[C@H](OC(C)=O)[C@H]4OC(C)=O)[C@@H]3CC[C@H]2C1=O`, the z-score was 1.87.

In the case of `COc1ccc(O[C@H]2C=C[C@@H](c3ccccc3)O[C@@H]2COC(=O)NCc2cccc3ccccc23)cc1`, the z-score is -0.806.

`CCN1C(=O)[C@H]2[C@H]3[C@H](O)[C@H](O)CC(=NOC[C@@H](O)COCc4ccco4)[C@H]3CC[C@H]2C1=O`: the z-score is -0.0786.

For the compound `CCOC(=O)CCN1C(=O)[C@H]2[C@H]3[C@H](O)[C@H](O)CC(=NO[C@@H]4O[C@H](CO)[C@@H](O)[C@H](O)[C@H]4O)[C@H]3CC[C@H]2C1=O`, the z-score was determined as 0.209.

As to `CO[C@H]1COC(=O)CC=C[C@@H](C)COC(=O)[C@H]2CCCN2C(=O)CC=C[C@H]1C`, the z-score was 0.655.

Turning to `CCCC[C@H]1CN2[C@@H](CC[C@@H](C)[C@@H]2c2ccc(Br)cc2)C(=O)O1`, the z-score was -0.278.

With `CCOC(=O)CCN1C(=O)[C@H]2[C@H]3[C@H](O)[C@H](O)CC(=NOCC=C(C)CCC=C(C)C)[C@@H]3CC[C@H]2C1=O`, the z-score is 0.664.

In the case of `CCN1C(=O)[C@H]2[C@H]3[C@H](O)[C@H](O)CC(=NOCC[C@@H]4C=C[C@H](OC(C)=O)[C@@H](COC(C)=O)O4)[C@@H]3CC[C@H]2C1=O`, the z-score was found to be 0.145.

Compound `CCOC(=O)CCN1C(=O)[C@H]2[C@H]3[C@H](O)[C@H](O)CC(=NO[C@@H]4O[C@H](CO)[C@@H](O)[C@H](O)[C@H]4O)[C@@H]3CC[C@H]2C1=O` yielded a z-score of 0.434.

Regarding `CCOC(=O)[C@H](CC(C)C)NC(=O)CCC1CC(OC(=O)NCCc2ccc(F)cc2)CC2(CCCC(COC(=O)NCCOC)O2)O1` (stereo partly specified), the z-score was -1.9.

In the case of `C[C@@H](c1ccccc1)N1C(=O)[C@H]2[C@H]3[C@H](O)[C@H](O)CC(=NOC[C@@H](O)COCc4ccco4)[C@H]3CC[C@H]2C1=O`, the z-score was -2.06.

On to `CC(C)CN1CCc2nc(-c3ccccc3)c3c(c2C1)CO[C@@H](C)C3`, for which the z-score was -0.927.

The compound `O=C1[C@H]2[C@H]3[C@H](O)[C@H](O)CC(=NOC[C@@H](O)COCc4ccco4)[C@@H]3CC[C@H]2C(=O)N1c1cccc(Oc2ccccc2)c1` showed a z-score of 0.48.

In the case of `CO[C@@H](C1CCCCC1)[C@@H](C)[C@H](OCc1cccc(Br)c1)[C@@H](C)CO`, the z-score is -0.254.

`CCN1C(=O)[C@H]2[C@H]3[C@H](O)[C@H](O)CC(=NO[C@@H]4O[C@H](CO)[C@@H](O)[C@H](O)[C@H]4O)[C@H]3CC[C@H]2C1=O`: the z-score was -0.0716.

`CCN1C(C)=C(C(=O)OC)[C@@H](c2ccccc2)N2C(=O)[C@](O)(C(=O)OC)CC(C(C)=O)=C12`: the z-score came to 0.752.

`C#CCCCON=C1[C@H]2CCn3c(=O)n([C@@H](CC)c4ccccc4)c(=O)n3[C@H]2[C@H](O)[C@@H]2O[C@H]12`: the z-score is -0.9.

For `CCOC(=O)[C@H](Cc1ccccc1)NC(=O)CCC1CC(OC(=O)NCc2ccc3c(c2)OCO3)CC2(CCCC(COC(=O)NCCOC)O2)O1` (stereo partly specified), the z-score is -2.09.
